# Measurements as given in the supplement of paper PMC3334620.
# The full ranking holds about 33,000 sequences; the median of “E-score (-0.5 to 0.5)” is about -8e-05, and the highest 2% start at about 0.23. The sample holds the highest values, similar sequences and a random draw of the others, so the mix is not that of the screen.
# Biological target: T1, Nrg2 (UniProt P38082)
# T1 sequence: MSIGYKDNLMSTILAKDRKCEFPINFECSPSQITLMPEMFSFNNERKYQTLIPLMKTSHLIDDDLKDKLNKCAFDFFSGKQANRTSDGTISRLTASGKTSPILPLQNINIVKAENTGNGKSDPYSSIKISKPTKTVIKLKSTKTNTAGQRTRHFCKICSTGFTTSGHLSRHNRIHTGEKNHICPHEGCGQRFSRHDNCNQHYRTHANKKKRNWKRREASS
# Test: PBM E-score (8-mer binding enrichment) (E-score (-0.5 to 0.5)); higher = stronger / more preferred TF binding
# Conditions: protein concentration: 100 nM; construct: GST-full length
# Experimental: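 Universal 'all 10-mer' protein binding microarrays (Agilent AMADID 015681) probed with GST-tagged S. cerevisiae TFs (full-length or DBD) made by in vitro transcription/translation (PURExpress), about 100-200 nM. Bound TF was detected with fluorescent anti-GST. Each ungapped 8-mer (which stands for itself and its reverse complement) is scored by the PBM enrichment score (E-score), a modified Wilcoxon-Mann-Whitney statistic from -0.5 to +0.5, computed with the Universal PBM Analysis Suite. Scale: above 0.35 generally sequence-specific binding.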
row,Sequence,PBM E-score
1,ACGGGCGC,0.0207
2,ATTATGCA,-0.00258
3,ACACCGAC,-0.151
4,CGTATTTA,0.248
5,CCCATACG,-0.0789
6,CTATCCGA,-0.04
7,CAGTACGA,0.206
8,GCTATTCC,-0.0857
9,ACTCGTTG,-0.109
10,AGCTTGTA,-0.00311
11,CGACAATC,0.009
12,CACCCGGG,-0.0923
13,CCGCTAAA,0.0162
14,GCTGAAAA,0.114
15,AGTGTATG,0.0501
16,GCGGAATA,0.0652
17,CATTGCAG,0.0963
18,ATTACCAA,0.0553
19,GGCGAAGA,-0.0414
20,CAACAAGG,0.186
21,ACCCTAGT,-0.0371
22,ATCGTGCA,0.0864

row,Sequence,PBM E-score
1,ATACCAAT,0.0716
2,ACCGCGCG,0.301
3,ATTGATAG,-0.0275
4,ATGCGCGA,0.00379
5,AATTTCCG,0.206
6,ACTTCGGC,-0.0688
7,AGAATCAT,0.0757
8,AACGGCGT,-0.11
9,ATTCGCGC,0.159
10,CTTCTCTA,-0.137
11,CGCGCTAA,0.259
12,CGATTATA,0.138
13,CCCCTGTC,-0.151
14,AGTTGGCA,0.1
15,GGCTTCTA,-0.075
16,CGGGCCCA,-0.128
17,CCATGCCC,-0.111
18,GCTCGAAC,0.191
19,TTAATTAA,0.198
20,AGAAACTG,0.0813
21,ACTACTAT,0.27
22,CCTGACCA,0.142

row,Sequence,PBM E-score
1,GCAAACCA,0.0737
2,CCCTGGAC,0.295
3,CTCACGCC,0.0298
4,GATACATA,0.246
5,AGTCGCGA,0.226
6,AATATTCG,0.177
7,CCAGGGGC,0.0624
8,GTTGATGA,0.0639
9,CTTCTTGA,-0.0331
10,AACCTCAG,0.072
11,AGGTCGGG,-0.142
12,ATATCAAG,0.285
13,ACAAGATA,0.103
14,GACCCTTA,0.321
15,AAGGCGGG,-0.208
16,AGGGGACC,0.225
17,ACCCGCGG,0.275
18,ACGGACAA,0.233
19,CACTTCAC,-0.0837
20,AATTGCTA,0.0948
21,AACAGGGC,0.283
22,GGCGAGAA,0.16

row,Sequence,PBM E-score
1,CTGACTGA,-0.0542
2,AACCCCAG,0.237
3,CTCATAGA,-0.061
4,TATTAGAA,0.249
5,CGCCCGAG,0.117
6,AGTCCCTA,0.0553
7,CTTGGTCA,0.138
8,GCATAATA,0.201
9,ATTTATCG,0.0781
10,ATATATAT,0.107
11,AACGATTC,0.0537
12,CGCGCGCC,0.211
13,CAATGCGC,0.145
14,CAGTGAAA,0.0943
15,AAAATTCA,0.199
16,CCAGACAG,-0.00394
17,TGCAGAAA,0.104
18,CTCATTAA,0.173
19,CGAGTTTA,0.0171
20,ATACTGAT,0.225
21,CCCGAAAA,0.129
22,CCCACCCG,0.231

row,Sequence,PBM E-score
1,AACTACAT,-0.038
2,ATGGTGTA,-0.0203
3,GAGGGTCC,0.282
4,ATTGCGTC,0.237
5,AACAAGTA,-0.0255
6,AGAAACAA,0.258
7,ACAAGGAC,-0.0546
8,AAAGCCCG,-0.147
9,AACTCGGT,-0.00163
10,AACCCATA,0.24
11,TCAGACGA,0.119
12,ACGATACA,-0.0148
13,CACCGCAG,0.0838
14,AACCTTAC,0.108
15,GCAAGATA,0.229
16,CCAGATAC,-0.0175
17,CATAAATA,0.046
18,AGGGGATC,0.0237
19,ATTTTCCG,0.249
20,TAAGGACA,-0.0222
21,TCGAACGA,0.0281
22,CTTATTCA,-0.00255
